According to PubChem BioAssay (EPA / NIEHS):
Results filed as inconclusive are left out. Activity calls are given as the source filed them. How the source made its calls: active means hit-call score of the fitted dose curve at least 0.9, where 1 is the maximum; inconclusive means response in the unintended direction; inactive means score below 0.9.

These compounds were tested against Peroxisome proliferator-activated receptor gamma (Homo sapiens) (UniProt P37231) (assay: ATG_PPARg_TRANS: Attagene TRANS-FACTORIAL HepG2 Assay for human Peroxisome Proliferator-activated Receptor-gamma (PPARg) (AID 2283007)).
Sequence of Peroxisome proliferator-activated receptor gamma (Homo sapiens) (P37231 whole entry, looked up): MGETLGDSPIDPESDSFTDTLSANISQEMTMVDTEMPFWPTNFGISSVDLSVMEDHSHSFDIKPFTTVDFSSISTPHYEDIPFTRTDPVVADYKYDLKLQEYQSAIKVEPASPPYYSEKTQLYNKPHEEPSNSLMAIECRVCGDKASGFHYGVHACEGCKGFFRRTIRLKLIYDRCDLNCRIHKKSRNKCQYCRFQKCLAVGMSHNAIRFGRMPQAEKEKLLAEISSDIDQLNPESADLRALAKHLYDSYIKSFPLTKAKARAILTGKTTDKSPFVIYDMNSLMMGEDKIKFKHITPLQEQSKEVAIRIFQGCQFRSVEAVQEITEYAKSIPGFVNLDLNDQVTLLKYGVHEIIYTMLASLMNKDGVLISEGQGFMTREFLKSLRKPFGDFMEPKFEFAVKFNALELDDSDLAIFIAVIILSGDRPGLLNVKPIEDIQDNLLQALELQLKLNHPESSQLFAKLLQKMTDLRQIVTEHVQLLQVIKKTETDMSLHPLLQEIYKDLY
Protocol: ATG_TRANS is a cell-based, multiplexed-readout assay that uses HepG2, a human liver cell line, with measurements taken at 24 hours after chemical dosing in a 24-well plate.ATG_PPARg_TRANS is one of 30 assay component(s) measured or calculated from the ATG_TRANS assay. It is designed to make measurements of mRNA induction, a form of inducible reporter, as detected with fluorescence intensity signals by Reverse transcription polymerase chain reaction (RT-PCR) and Capillary electrophoresis technology.Data from the assay component ATG_PPARg_TRANS was analyzed into 1 assay endpoint. This assay endpoint, ATG_PPARg_TRANS, was analyzed in the positive analysis fitting direction relative to DMSO as the negative control and baseline of activity. Using a type of inducible reporter, measures of mRNA for gain-of-signal activity can be used to understand the reporter gene at the transcription factor-level as they relate to the gene PPARG. Furthermore, this assay endpoint can be referred to as a primary readout, because this assay has produced multiple assay endpoints where this one serves a reporter gene function. To generalize the intended target to other relatable targets, this assay endpoint is annotated to the nuclear receptor intended target family, where the subfamily is non-steroidal.
Human liver HepG2 cells are transiently transfected with multiple reporter transcription units (MRTUs) in 6-well plates using FuGene 6 reagent (Roche; 3 ml FuGene/1 mg DNA). The MRTU constructs are regulated by a cis-regulating element (promoter). […] A major difference between the CIS and TRANS system is that in CIS activities of endogenous TFs are measured, whereas the TRANS assay evaluates changes in activities of exogenous, chimeric NR-Gal4 proteins. […] At the end of 24 hour incubation, total RNA was isolated using TriZol reagent (Invitrogen). The isolated RNA is then reverse-transcribed using oligo(dT) primer and Mo-MLV reverse transcriptase (Invitrogen) with DNAse I (Ambion) treatment for 30 min. The one-tenth of the produced cDNA was amplified by PCR using Taq DNA polymerase (Invitrogen) and two reporter sequence-specific primers. The PCR products were fluorescently labeled by primer extension with 6-arboxyfluorescein (6-FAM) 5'-labeled reporter sequence-specific primer (2 min at 95 C, 20 s at 68 C and 10 min at 72 C) and these products were digested with 5U of HpaI (New England Biolabs) for 2h at 37 C. The fragments were purified using Qiaquick PCR columns (Qiagen), analyzed on an ABI 3130xL genetic analyzer (Applied Biosystems) with peak positions identified by using a set of X-rhodamine (ROX)-labeled MapMarker1000 molecular weight standards (BioVentures). The raw capillary electrophoresis data was processed using Attagraph software (Attagene).

Row | Compound | AC50 | outcome
1 | Oc1c(Cl)cc(Cl)cc1Cl | 42.5 µM (active) | –
2 | O=[N+]([O-])c1ccc(Nc2ccccc2)cc1 | – | inactive
3 | CCOC(=O)CC(=O)CCl | 22 µM (active) | –
4 | CCCCOP(=O)(CCCC)OCCCC | 38.4 µM (active) | –
5 | CC(=O)CN(CC(C)=O)N=O | – | inactive
6 | OC[C@@H](O)[C@H]1O[C@@H]2O[C@H](C(Cl)(Cl)Cl)O[C@@H]2[C@H]1O | – | inactive
7 | Cc1cc(Cl)ccc1OCCCC(=O)O | 61.5 µM (active) | –
8 | N#Cc1ccc(Cl)cc1 | – | inactive
9 | Cc1cccc(N=Nc2ccc(N(C)C)cc2)c1 | – | inactive
10 | N#CCCC(Br)(C#N)CBr (stereo not given) | – | inactive
11 | NC(=O)CCl | – | inactive
12 | Oc1cc(Cl)c(Cl)cc1Cl | 55.9 µM (active) | –
13 | O=C(NC(=O)c1c(F)cccc1F)Nc1ccc(Cl)cc1 | 0.636 µM (active) | –
14 | CN(C)c1ccc(N=O)cc1 | – | inactive
15 | CCN(CC)C(=O)C(Cl)=C(C)OP(=O)(OC)OC | – | inactive
16 | CCOC(=O)C(SP(=S)(OC)OC)c1ccccc1 (stereo not given) | 70.8 µM (active) | –
17 | CC(C)(c1ccc(O)c(-c2ccccc2)c1)c1ccc(O)c(-c2ccccc2)c1 | 1.61 µM (active) | –
18 | Cc1cc(Cl)ccc1OC(C)C(=O)O (stereo not given) | 71.4 µM (active) | –
19 | COCCl | – | inactive
20 | c1ccc(-c2cccc(-c3ccccc3)c2)cc1 | – | inactive

Row | Compound | AC50 | outcome
21 | C=C(C)C(=O)OCCCCOC(=O)C(=C)C | 79.9 µM (active) | –
22 | O=C(O)CC(O)(CC(=O)O)C(=O)O | – | inactive
23 | OC[P+](CO)(CO)CO | – | inactive
24 | Clc1cnc(Oc2ccc(Oc3ncc(Cl)cc3Cl)cc2)c(Cl)c1 | 16.7 µM (active) | –
25 | CCCCCCCCCCCCCl | – | inactive
26 | CCCCOC(=O)COC(=O)c1ccccc1C(=O)OCCCC | 51.4 µM (active) | –
27 | CCCCCCCCCCCCN(C)C | – | inactive
28 | N#CCC#N | – | inactive
29 | CCOC(=O)Cc1ccccc1 | – | inactive
30 | O=S1(=O)OC(c2cc(Br)c(O)c(Br)c2)(c2cc(Br)c(O)c(Br)c2)c2ccccc21 | 36.9 µM (active) | –
31 | Cc1c([N+](=O)[O-])c(C)c([N+](=O)[O-])c(C(C)(C)C)c1[N+](=O)[O-] | – | inactive
32 | CCCCN(CCCC)C(=S)[S-].CCCCN(CCCC)C(=S)[S-].[Ni+2] | – | inactive
33 | Cc1cccc(OP(=O)(Oc2cccc(C)c2)Oc2cccc(C)c2)c1 | 13.9 µM (active) | –
34 | Cc1ccccc1OP(=O)(Oc1ccccc1)Oc1ccccc1 | 3.74 µM (active) | –
35 | CC(C)[N+](=O)[O-] | – | inactive
36 | CCCCC(CC)COC(=O)Cl (stereo not given) | – | inactive
37 | OC(c1ccc(Cl)cc1)(c1ccc(Cl)cc1)c1cccnc1 | – | inactive
38 | Nc1nc(N)nc(Cl)n1 | – | inactive
39 | Nc1ccc(Br)cc1 | – | inactive
40 | CC(=Cc1ccccc1)[N+](=O)[O-] | 3.91 µM (active) | –
